This is an account of results in ChEMBL document CHEMBL3988442, “University of Dundee, Small-Polar-MMV Screening Library” (2021).

The whole screen tested about 48,000 compounds, of which about 13,000 (27%) showed an effect of 50% or more. This is one part of the list.

For the experiment, the system named is Wolbachia pipientis. The experiment can be described thus: Anti-Wolbachia Cell-Based Screen. Type of experiment: functional. Further details: scale not given: in the data most compounds retested in dose-response had high values. The settings on record: 5 µM.
Regarding `Cc1cnn(C2CCCN(C(=O)Cc3cn4ccccc4n3)C2)c1` (stereo not drawn), the “Percent Effect” value is 14.59%. Turning to `CC(=O)Nc1ccc(CNC(=O)CNCc2nnc(C)o2)cc1`, the “Percent Effect” value was -22.07%. Turning to `O=C(CCOc1ccccc1Cl)N1CCN(c2cnccn2)CC1`, the “Percent Effect” value came to 81.46%.

Take `CCc1nnc(C2Cc3ccccc3CN2Cc2cc(C)on2)o1` (stereo not drawn): the “Percent Effect” value was 6.832%. Next, `CCOCC(=O)Nc1cc(-n2nnnc2C2CC2)ccc1F`: -4.453%; `CCCS(=O)(=O)CC(=O)Nc1ccsc1`: -10.7%. Consider `CCc1sc(C(=O)Nc2cnn(CC(=O)NC3CC3)c2)cc1C`, for which the “Percent Effect” value is given as -4.419%. Turning to `COCCN(C)CC(=O)N1C[C@@H](C)[C@](O)(C(C)C)C1`, the “Percent Effect” value came out at 89.33%. In the case of `COc1c(CNCc2cccc(CN3CCOCC3)c2)c(C)nn1C`, the “Percent Effect” value is listed as -5.316%. Regarding `CN(C)C(=O)CO[C@@H]1CN(Cc2ccccc2F)[C@@H]2CCCO[C@@H]21.O=C(O)C(F)(F)F`, the “Percent Effect” value was -3.753%.

As to `CNC(=O)c1cccc(NC(=O)NC(C)CCc2cccn2C)c1C` (stereo not drawn), the “Percent Effect” value amounted to -20.84%. On to `Cc1csc(CNc2cnn(CC(F)(F)F)c2)n1`, for which the “Percent Effect” value is on record as 0.5328%. For the compound `CCn1nc(CNC(=O)C2CCCN(CC(N)=O)C2)c2ccccc21` (stereo not drawn), the “Percent Effect” value is 4.996%. To `O=C(Cc1cccc(F)c1F)NS(=O)(=O)c1cncc(Cl)c1` belongs -8.127%; to `O=C(CN1CCCC(c2noc(C3CC3)n2)C1)N1CCCC1` (stereo not drawn), -17.34%. On to `COc1ccccc1N(C)S(=O)(=O)c1cc(C(=O)O)cs1`, for which the “Percent Effect” value was 22.41%. On to `CO[C@H]1CN(C(C)C)C[C@@H]1NC(=O)c1cc(COc2ccccc2)[nH]n1`, for which the “Percent Effect” value is recorded as -19.38%.

For `CN1C(=O)C2(CCN(S(C)(=O)=O)CC2)c2cc(F)ccc21.Cl`, the “Percent Effect” value is given as -38.1%. On to `Cc1nn(C)c2nc(N3CCC(C(O)c4ccccn4)CC3)sc12` (stereo not drawn), for which the “Percent Effect” value is on record as -0.6588%. Turning to `CCN(Cc1cc(Cl)c(O)c(OC)c1)Cc1nc(COC)no1`, the “Percent Effect” value is -9.296%. Regarding `Fc1cnc(N2CCOC3(CCN(Cc4cccs4)CC3)C2)nc1.O=C(O)C(F)(F)F.O=C(O)C(F)(F)F`, the “Percent Effect” value is given as 104.4%. For `CN(C)c1ccc(CNC(=O)Nc2ccc(S(=O)(=O)C(F)F)cc2)cc1`, the “Percent Effect” value is -8.512%. `OCC(O)CN1CCc2onc(-c3ccc(C(F)(F)F)cc3)c2C1` (stereo not drawn): the “Percent Effect” value worked out at -7.135%. Consider `c1csc(-c2nc(CN3CCN(c4cnccn4)CC3)co2)c1`, for which the “Percent Effect” value is -1.577%.

Regarding `O=C(c1ccn(-c2ccccc2Cl)n1)N1CCSCC1`, the “Percent Effect” value is given as -7.672%. To `Cn1nnc2c1C(COCC1CC1)CN(C(=O)CC1=CCCCC1)C2` (stereo not drawn) belongs -19.61%. To `O=C(O)C(F)(F)F.O=C1CCCN1Cc1ncn2c1CN(C(=O)N1CCCC1)CCC2` belongs 106.2%; to `CC(O)CN1CCN(Cc2cccc(C(=O)N(C)C)c2)CC1` (stereo not drawn), -11.87%; to `CN(C)C(CNC(=O)NCc1ccco1)c1cccs1` (stereo not drawn), 6.587%.

For the compound `CNc1nc(CN2C[C@@H](NC(C)=O)[C@H](c3ccc(C)o3)C2)cs1`, the “Percent Effect” value is 0.1699%. To `c1ccc2c(N3CCSCC3)cnnc2c1` belongs -7.227%. In the case of `CC(C)(C)c1nc(CN2CCCC(Cn3cncn3)C2)cs1` (stereo not drawn), the “Percent Effect” value was 5.475%. Turning to `Cc1nc(N2CCCC2)nc2c1CCN(C(=O)C1CCCC1)CC2`, the “Percent Effect” value is given as 4.07%.

For `Cc1ccccc1Cc1nc(CSc2nnc(N)n2C2CC2)no1`, the “Percent Effect” value is recorded as 8.42%. Next, `Cc1cc(NC(=O)CNC(C)(C)c2ccc3c(c2)OCCO3)no1`: -9.405%. Consider `CN(CCOCC1CC1)C(=O)Nc1ccc([S+](C)[O-])cc1` (stereo not drawn), for which the “Percent Effect” value was found to be 90.95%. Regarding `CN(C)C1(CNC(=O)c2c(O)cc(Cl)cc2Cl)CCOCC1`, the “Percent Effect” value amounted to 85.78%. On to `CS(=O)(=O)c1ccc(O[C@H]2COCCN(C(=O)c3ccno3)C2)cc1`, for which the “Percent Effect” value is given as -17.98%.

`O=C(c1cc2c(s1)CCOC2)N1CCCC1Cn1cccn1` (stereo not drawn): the “Percent Effect” value worked out at 107.9%. In the case of `O=C1O[C@@H]2CN(c3ccc(Cl)cn3)C[C@@H]2N1CCc1ccc(F)cc1`, the “Percent Effect” value was 15.74%. Take `CN(Cc1nc2ccccc2s1)C1CCCN(c2cccnn2)C1` (stereo not drawn): the “Percent Effect” value was determined as 143.8%. Next, `COc1cccc(Nc2nc(C3CCCNC3)c3sc(C)c(C)n23)c1.Cl` (stereo not drawn): 119.3%; `COc1ccc(CNC(=O)N(Cc2ccc(F)cc2F)C2CC2)cn1`: 13.46%; `Cc1nc(N(C)C/C=C/c2ccccc2)c2cnn(C)c2n1`: 1.614%.

As to `CN(C)CC(=O)N1Cc2ncn(C)c2C(COCC2CCOCC2)C1` (stereo not drawn), the “Percent Effect” value was 11.09%.

Regarding `CC1CN(C)CCN1C(=O)c1ccn(-c2cccc(F)c2)n1` (stereo not drawn), the “Percent Effect” value worked out at 102.3%.

Regarding `Cc1cnn(CC2CCCN2C(=O)c2cccnc2-n2cncn2)c1` (stereo not drawn), the “Percent Effect” value is 106.4%.

In the case of `O=C(COCc1ccccc1)N1CCC(OCc2cccnc2)CC1`, the “Percent Effect” value is -1.111%. For the compound `CN1CCO[C@@H]2CN(C(=O)Cc3cccs3)CC[C@@H]2C1.O=C(O)C(F)(F)F`, the “Percent Effect” value came out at 104.2%. Turning to `CCC(C)(C)NC(=O)CN(C)C(c1cccc(F)c1)c1ccccn1` (stereo not drawn), the “Percent Effect” value is listed as 3.895%. To `NC(=O)CN(C(=O)c1c[nH]c2ncccc12)C1CCCC1` belongs -3.753%; to `O=C1CN(CC[C@@H](O)c2ccccc2)CCN1c1ccccc1Cl`, -4.837%; to `Cc1nccc(-c2cccc(NCC(=O)N3CCNC3=O)c2)n1`, 6.599%. Take `CO[C@H]1CO[C@@]2(CCCN(C(=O)C3CC=CC3)C2)C1`: the “Percent Effect” value is 107.2%. To `Cc1cc(C(F)(F)F)c2c(C3CCN(S(=O)(=O)N(C)C)CC3)noc2n1` belongs -7.595%; to `O=C(c1ccco1)N1CCc2ncnc(NCc3ccccn3)c2CC1`, -3.443%. Regarding `Cc1cc(C)c2nc(CN3CCC(CN)CC3)cc(O)c2c1`, the “Percent Effect” value is on record as -3.326%. On to `CC(C)c1nc(CN2CCN(CC3CCCO3)CC2)cs1` (stereo not drawn), for which the “Percent Effect” value is reported as 2.342%. As to `CCn1cnnc1CNC(=O)NCC(C(C)C)N1CCOCC1` (stereo not drawn), the “Percent Effect” value worked out at -2.117%. In the case of `O=C(Nc1ccc(F)cc1F)Nc1c[nH]c(=O)[nH]c1=O`, the “Percent Effect” value was -7.625%.

For the compound `O=C(CCn1cc(Cl)cn1)N1CCC2(CC1)[C@H](O)C[C@@H]2OCCO`, the “Percent Effect” value is -14.25%.

For the compound `Cc1c[nH]nc1C1CCCCN1C(=O)Cn1cc(Cl)cn1` (stereo not drawn), the “Percent Effect” value is -1.424%.

Take `O=C(O)CCc1cccc(C2CCCN2Cc2ccc(F)c(F)c2)n1` (stereo not drawn): the “Percent Effect” value is on record as -6.193%.

Consider `Cc1ccc(NCc2ccco2)cc1N1CCOC1=O`, for which the “Percent Effect” value came out at -6.269%.

`O=C(N1CCCC1)N1CCC2(CC(=O)N(c3ccc4c(c3)OCO4)C2)C1` (stereo not drawn): the “Percent Effect” value is given as -19.45%. With `Cc1csc(CNC(=O)NCC(O)c2ccc(F)c(F)c2)n1` (stereo not drawn), the “Percent Effect” value is listed as -9.167%. As to `Cc1cccn2c(NC(C)(C)C)c(C3CCN(C(=O)C4CC4)CC3)nc12`, the “Percent Effect” value came to 138%. With `COc1cccc2c1OCC(C(=O)NCc1c(C)noc1C)C2` (stereo not drawn), the “Percent Effect” value is -13.16%. Next, `CCc1ncc(C(=O)N2CCCC2Cn2cccn2)s1` (stereo not drawn): 101.3%. Consider `CCS(=O)(=O)N1CCc2ccc(NC(=O)NCc3ccccc3)cc21`, for which the “Percent Effect” value was 168.3%. Regarding `Cc1nc(C2CCCN2CC(=O)N2CCCc3ccccc32)no1` (stereo not drawn), the “Percent Effect” value is listed as -7.265%. With `CCC(=O)Nc1ncn(Cc2cccnc2)n1`, the “Percent Effect” value is 8.509%.

For the compound `CCc1n[nH]c(C2CN(Cc3nccn3CC)CCO2)n1` (stereo not drawn), the “Percent Effect” value was -1.514%. Turning to `CCc1cc(N2CCC(NCCc3nc(C)c(C)s3)CC2)nc(C)n1`, the “Percent Effect” value was 99.23%.

As to `CCOCCCNC(=O)CN(c1ccc(C)c(C)c1)S(C)(=O)=O`, the “Percent Effect” value came to 99.16%. For `Cc1ncc(CN(C)C(=O)Nc2ccc(CN3CCOC3=O)cc2)s1`, the “Percent Effect” value is 8.802%. Next, `CCc1nc2c(c(NCc3nc(-c4cccnc4)no3)n1)CCNCC2`: -4.803%; `CN1CC(c2cc(O)nc(NCc3ccc(Cl)cc3)n2)CC1=O` (stereo not drawn): 70.24%. On to `CC(C)[C@H]1COC(=O)N1Cc1nncn1C(C)C`, for which the “Percent Effect” value is given as 9.429%. Take `CN1CCN(C2CCN(c3ccnc(-c4ccccc4)n3)CC2)C1=O`: the “Percent Effect” value is 9.74%.

On to `CCc1cnc(N2CC[C@H]3[C@@H]2CCC(=O)N3c2ccccc2)nc1.O=C(O)C(F)(F)F`, for which the “Percent Effect” value is listed as 97.82%.

For `CNc1ncc(-c2ccnn2C2CCN(C(C)=O)CC2)cn1`, the “Percent Effect” value is recorded as 109.9%. To `NCc1cnn(-c2ccccc2C(=O)NCc2ccncc2)c1` belongs -9.699%. In the case of `CC(=O)N1CCN(Cc2ccsc2)CC2(CC(=O)N(C)C2)C1.O=C(O)C(F)(F)F` (stereo not drawn), the “Percent Effect” value was determined as 101.7%.

Regarding `COc1ccc(C(C)Nc2ncc(C(N)=O)cc2Cl)cc1OC` (stereo not drawn), the “Percent Effect” value is 2.755%. With `CC(C)n1[nH]c(=O)c2c1NC(=O)CC2C1CCCCC1` (stereo not drawn), the “Percent Effect” value is reported as 0.5792%. Take `NC(=O)NC1(C(=O)N2CCc3c(Cl)cccc3C2)CCCCC1`: the “Percent Effect” value amounted to -13.57%. `O[C@H]1COCCN(Cc2cccc3c2OCO3)C1`: the “Percent Effect” value came to -4.774%. In the case of `CC[C@@H]1N(Cc2nccs2)CCC[C@]12CCC(=O)N2CCOC.O=C(O)C(F)(F)F`, the “Percent Effect” value is listed as 100.4%. `COc1nccnc1N1CCN(Cc2ccc(F)cc2)C(=O)C1`: the “Percent Effect” value is listed as -14.02%. Consider `CS(=O)(=O)NCCC1CCCN(Cc2ccccc2F)C1` (stereo not drawn), for which the “Percent Effect” value is -31.18%. Regarding `CCC(C)N(Cc1ccsc1)C(=O)c1ccc(CO)cc1` (stereo not drawn), the “Percent Effect” value was found to be 113.9%. Regarding `CNc1cc(C)nc(N2CCC3(CC2)[C@H](O)C[C@@H]3OCCN(C)C)n1`, the “Percent Effect” value is given as -28.04%.

As for `COCc1cccc(NC(=O)N(C)Cc2ncc(C)c(OC)c2C)c1`, the “Percent Effect” value is -2.673%. Take `O=C(NCCO)c1coc(Cn2cnc3ccccc32)n1`: the “Percent Effect” value is -7.13%. With `Cc1cccc(C(=O)NCc2ccc(OCCN(C)C)cc2)c1C`, the “Percent Effect” value is on record as -6.28%. To `COc1ccc(C2CCCCCN2S(=O)(=O)N(C)C)cc1` (stereo not drawn) belongs -32.58%; to `CN(Cc1ccco1)C[C@H]1OC[C@@H]2CCN(Cc3ccccn3)C[C@@H]21.O=C(O)C(F)(F)F.O=C(O)C(F)(F)F.O=C(O)C(F)(F)F`, 0.7755%.
